# tim10-1 inh: growth inhibitors of tim10-1 mutant yeast; S. cerevisiae tim10-1 ts strain growth, BacTiter-Glo, 24 h; inhibition, % at 20 µM; 2.2% of 330,000 active; AID 463190;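 active = inhibition of at least 40%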;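 also: mutant grown at 25 °C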
# EBI2 block: blocks human EBI2 receptor beta-arrestin signaling; AID 651636; 0.81% of 360,000 active; inhibition, % at 5 µM; EBI2 beta-arrestin recruitment, luminescence, 7a,25-OHC stimulated; in the data active = inhibition above about 38%;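 also: enzyme fragment complementation signal reports receptor beta-arrestin coupling in cells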
# Target sequence (P32249 whole entry, looked up, the tested form may be a part): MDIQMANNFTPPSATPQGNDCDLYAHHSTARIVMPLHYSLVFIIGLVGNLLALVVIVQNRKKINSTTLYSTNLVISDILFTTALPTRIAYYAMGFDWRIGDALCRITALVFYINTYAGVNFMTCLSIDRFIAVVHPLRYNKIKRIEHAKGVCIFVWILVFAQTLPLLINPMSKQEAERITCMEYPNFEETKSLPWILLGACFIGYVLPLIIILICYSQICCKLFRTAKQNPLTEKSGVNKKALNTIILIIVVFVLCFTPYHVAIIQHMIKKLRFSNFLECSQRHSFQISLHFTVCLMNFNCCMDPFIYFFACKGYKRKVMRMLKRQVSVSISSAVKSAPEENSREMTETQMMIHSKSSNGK
# TIM10 inh: inhibits growth of TIM10 yeast strain; S. cerevisiae TIM10 strain growth, BacTiter-Glo luminescence, 24 h; inhibition, % at 10 µM; 1.4% of 330,000 active; AID 463195;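 active = inhibition of 40% or more at the single tested concentration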;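 also: wild-type TIM10 isogenic control strain grown at permissive 25 °C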
# PfHsp90 set2: reduces growth (ATP signal) of yeast expressing P. falciparum Hsp90; AID 504621; S. cerevisiae expressing PfHsp90, BacTiter-Glo ATP, 48 h; yeast lacking PDR1 and PDR3 efflux regulators; inhibition, % at 9.4 µM; 0.32% of 310,000 active;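 active = every replicate shows inhibition above about 80%, whatever the replicate mean, limit read from the data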
# SKKanGAS inh: inhibitors of SKKanGAS S. pyogenes growth in kanamycin (SK-promoter or general growth effect). inhibition, % at 7.5 µM. 1.3% of 300,000 active. BacTiter-Glo, 6 h;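 active = mean replicate score, as percent of positive control median, at least 50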;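 also: strain carries kanamycin resistance gene driven by streptokinase promoter and grows in 40 µg/ml kanamycin; loss of luminescence reflects streptokinase promoter inhibition or plain growth inhibition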
# tim23-1 inh: growth inhibitors of tim23-1 mutant yeast. S. cerevisiae tim23-1 growth, BacTiter-Glo luminescence, 24 h. inhibition, % at 20 µM. 1.3% of 330,000 active. AID 463212;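 active = growth inhibition of the mutant yeast at or above 50%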;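 also: temperature-sensitive mutant grown at 25 °C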
# tim23-1 confirm: tim23-1 yeast growth inhibition, confirmed. 83% of 4,400 active. inhibition, % at 20 µM. AID 463218. S. cerevisiae tim23-1 growth, BacTiter-Glo luminescence, 24 h. shares compounds with tim23-1 inh;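 active = inhibition above about 39% in either of two replicate wells at 20 µM, limit read from the data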;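 also: temperature-sensitive tim23-1 mutant grown at 25 °C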
# A number is an active result; – = inactive; · = not tested or not shown. Sampled rows, rich in hits. Any-hit rate of the full collection: about 4.7%.
SMILES,tim10-1 inh,EBI2 block,TIM10 inh,PfHsp90 set2,SKKanGAS inh,tim23-1 inh,tim23-1 confirm
COc1ccc(C(=O)Cn2c(C)nc([N+](=O)[O-])c2Br)cc1,–,–,–,–,–,–,·
COc1cccc(C(=O)OCC(=O)NC23CC4CC(CC(C4)C2)C3)c1,–,–,–,–,·,–,·
CC(=O)c1ccc(NS(=O)(=O)c2ccc(-c3cnc(C4CC4)o3)cc2)cc1,–,–,–,–,–,–,·
O=C(Nc1cccc(N=Cc2cc(Cl)cc(Br)c2O)c1)c1ccco1,–,–,–,–,–,78,90
CN(C)S(=O)(=O)c1cccc(-c2cn3ccccc3n2)c1,–,–,–,–,–,–,·
CC(=O)n1cc(N(C(=O)CCl)c2ccc([N+](=O)[O-])cc2)c2ccccc21,–,–,–,–,–,64,49
O=C(N/N=C/c1coc2ccc(Cl)cc2c1=O)c1cc(O)cc(O)c1,–,–,–,–,–,72,70
COc1ccc(OC)c(C(=O)COC(=O)c2ccc([N+](=O)[O-])o2)c1,–,–,–,–,·,55,57
O=C1CN(C(=O)c2ccccc2F)C(c2ccc(F)cc2)c2cc(Br)ccc2N1 (stereo not drawn),–,–,–,–,–,–,·
CC1CCN(c2nnc(N3CCC(C)CC3)c3ccccc23)CC1,–,–,–,–,–,70,57
COc1ccc(OCC(O)CNC(=O)c2ccc(OC)cc2)cc1 (stereo not drawn),–,–,–,–,–,–,·
COc1cccc(-c2nn(C)c3sc(C(=O)N4CCOCC4)cc23)c1,–,–,–,–,–,–,·
Cc1cc(C)cc(-n2c(C)cc(C(=S)N3CCOCC3)c2C)c1,–,–,–,–,–,–,·
N#C/C(N)=C(/C#N)N=Cc1cccc(Cl)c1,–,–,–,–,–,52,52
Cc1n[nH]c(C)c1N=Nc1ccc(Br)cc1,–,–,–,–,–,62,–
CC(c1ccccc1)n1c(-c2ccc(Cl)cc2)n[nH]c1=S (stereo not drawn),–,–,–,–,–,55.4,–
COc1ccccc1NC(=O)c1cccc(NC(=O)c2ccco2)c1,–,–,–,–,–,57,45
COc1ccccc1CNC(=O)CN1CCN(S(=O)(=O)c2cccs2)CC1,–,–,–,–,–,–,·
CCCOc1cccc(C(=O)N/N=C/c2coc3ccccc3c2=O)c1,–,–,–,–,·,55,47
Cc1ccc(-n2nc3c(=O)n(CCCC(=O)N4CCC(C(N)=O)CC4)nc(C)c3c2C)cc1,–,–,–,–,–,–,·
CN1C(=O)/C(=C/c2ccc(-c3ccccc3[N+](=O)[O-])o2)SC1=Nc1ccc(Cl)c(C(=O)O)c1,·,–,·,–,–,·,·
CC(=O)NNc1nc(-c2ccccc2)c2cc(Br)ccc2n1,–,–,–,·,–,–,·
Cc1csc2nc(O)c(C(=O)NCCCc3ccccc3)c(=O)n12,–,–,–,–,–,73,53
Cc1cccn2c(=O)c(/C=C(\C#N)S(=O)(=O)c3ccccc3)c(Oc3ccc(Cl)cc3)nc12,–,–,–,–,–,50.3,–
O=C(NCc1ccc(F)cc1)C1CCCN(S(=O)(=O)c2ccc(Br)s2)C1 (stereo not drawn),–,–,–,–,–,–,·
SMILES,tim10-1 inh,EBI2 block,TIM10 inh,PfHsp90 set2,SKKanGAS inh,tim23-1 inh,tim23-1 confirm
COc1ccc(-c2cccc(NC(=O)c3cccs3)c2)nn1,–,–,–,·,–,62,56
COc1cc(C(O)P(=O)(OC2CCCCC2)c2ccc(N(C)C)cc2)cc(OC)c1OC (stereo not drawn),–,–,–,·,–,–,·
O=S(=O)(c1cccc(-c2cn3ccccc3n2)c1)N1CCCCC1,–,–,–,–,–,–,·
CN(C)C(=S)Oc1ccccc1C1(C)OCCO1,·,–,·,·,·,·,·
CC(=O)n1cc(N(C(=O)CCl)c2ccccc2)c2ccccc21,–,–,–,–,–,54,–
Cc1sc2ncn(CC(=O)N3CCOCC3)c(=O)c2c1-c1ccccc1,–,–,–,·,–,–,·
O=C(CC12CC3CC(CC(C3)C1)C2)N/N=C/c1ccc([N+](=O)[O-])o1,–,–,–,–,–,57.4,–
O=C1/C(=C/c2cccs2)N=C(c2cccs2)N1Nc1ccccc1,–,–,–,–,–,57.5,51.0
Cc1ccccc1-c1ocnc1C(=O)Nc1ccccc1NC(=O)c1ccccn1,–,–,–,–,–,50,49
